Screens from PubChem BioAssay.
Pf growth 96h = P. falciparum growth inhibition at 96 hours. AID 504834. P. falciparum luciferase reporter growth, 96 h. 320,000 compounds, 6.9% hits. Potency, µM (highest dose often 28.7 µM), inactives show at the highest dose activity change, negative = inhibition, actives largely listed as inhibitors; also: potency is read from the fitted curve at half-maximal effect; % is scaled to controls: 0 for no effect and ±100 for the full control effect
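P. falciparum expressing integrated firefly luciferase grown in erythrocytes (2% hematocrit, 0.05% parasitemia final) with compounds for 96 hours at 37 C, 5% CO2. Growth inhibition read as loss of luminescence after adding luciferase detection reagent.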
LmPK inhibitor = LmPK (Leishmania mexicana) enzyme inhibition | Potency, µM (titrated, usually from 57.5 µM), for the others: at the highest dose activity change, negative = inhibition, hits mostly inhibitors | purified LmPK, Kinase-Glo ATP luminescence, 1 h | 290,000 compounds, 0.37% hits | Q27686; also: potency is read from the fitted curve at half-maximal effect; % is scaled to controls: 0 for no effect and ±100 for the full control effect
Target sequence (Q27686 whole entry, looked up): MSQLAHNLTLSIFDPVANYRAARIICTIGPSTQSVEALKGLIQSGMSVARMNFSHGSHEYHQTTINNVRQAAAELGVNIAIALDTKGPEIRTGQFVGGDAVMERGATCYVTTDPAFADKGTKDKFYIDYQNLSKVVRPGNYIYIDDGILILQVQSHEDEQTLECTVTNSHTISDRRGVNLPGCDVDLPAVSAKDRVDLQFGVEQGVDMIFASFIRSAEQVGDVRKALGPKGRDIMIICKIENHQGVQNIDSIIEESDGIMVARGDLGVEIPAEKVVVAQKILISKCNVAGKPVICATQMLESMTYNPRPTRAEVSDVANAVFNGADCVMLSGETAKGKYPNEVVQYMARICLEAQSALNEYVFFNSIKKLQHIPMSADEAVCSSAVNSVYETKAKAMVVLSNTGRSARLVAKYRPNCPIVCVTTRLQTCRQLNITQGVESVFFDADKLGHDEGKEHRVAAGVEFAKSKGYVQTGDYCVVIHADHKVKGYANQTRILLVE
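0.1 nM LmPK, 0.5 mM PEP, 0.1 mM ADP; 50 mM imidazole pH 7.2, 7 mM MgCl2, 50 mM KCl; 1 h RT. Kinase-Glo luminescence readout, normalized to no-enzyme (full inhibition) and uninhibited wells.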
Shiga toxin inh = blocks Shiga toxin action in Vero cells. Vero cells, Shiga toxin protein synthesis inhibition reporter. inhibition, % at 38.7 µM. 290,000 compounds, 9.2% hits. AID 2315; in the data active = inhibition mostly above about 28%, no sharp cut-off; inactive = mostly below about 43%; also: 0% is about no effect
Pf growth 48h = P. falciparum growth inhibition at 48 hours (one generation) | AID 504832 | 310,000 compounds, 5.9% hits | Potency, µM (series often up to 28.7 µM), inactives show at the top dose activity change, negative = inhibition, usual class: inhibitors | P. falciparum luciferase growth in erythrocytes, 48 h; also: potency is read from the fitted curve at half-maximal effect; % is scaled to controls: 0 for no effect and ±100 for the full control effect
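Compounds are pin-transferred into medium, infected erythrocytes (2% hematocrit, 0.1% parasitemia final) are added, and plates sit one parasite generation at 37 C in 5% CO2. Detection reagent is then added and luminescence measured.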
CHX counter = counter-screen for Shiga toxin inhibitors: cycloheximide protein synthesis inhibition. 300,000 compounds, 12% hits. cell reporter, cycloheximide protein synthesis inhibition counterscreen. max response, %. AID 2314; in the data active = max response mostly above about 13%, no sharp cut-off; inactive = mostly below about 14%; also: read at 38.3 µM for the half of the compounds with a filed dose; 0% is about no effect
* = called active by the depositor; ? = inconclusive; / = not tested or not shown; + = active, no number; [ ] = remark or other dose. The list is not random: actives were taken first. Their share in the collection is about 22%. Unless noted, calls follow the shape of the dose curve; as a rule, active = well fitted inhibition curve with a large enough effect; inconclusive = small, poorly fitted or top-dose-only effect, or another doubt; inactive = no such curve, though single readings can be large or run the other way.

SMILES	Pf growth 96h	LmPK inhibitor	Shiga toxin inh	Pf growth 48h	CHX counter
COc1ccc(CC/C(C)=N\NC(N)=O)cc1	7%	0%	-3	1%	0
CCOC(=O)N=Nc1c2ccccc2c2nc3no[nH]c3nc12	19%	-5%	27	1µM*	5
Cc1cc(C)cc(N2C(=O)CC(c3ccccc3)CC2=O)c1	43%	/	/	-1%	/
CCCCc1nc2cc(C(=O)N(C)C3CCOCC3)ccc2o1	29%	-6%	116*	51%	68*
CC(Cl)C(=O)NC(=O)NC12CC3CC(CC(C3)C1)C2 (stereo not drawn)	13µM*	7%	3	?	-2
N=c1c(C(=O)NCc2ccc(F)cc2)cc2c(=O)n3ccccc3nc2n1CC1CCCO1 (stereo not drawn)	1%[5.75 µM]	-2%	-17	12µM*	-3
C[C@H]1[C@H](C)CC[C@]2(C)CC[C@]3(C)C(=CC[C@@H]4[C@@]5(C)CC[C@@H](O)[C@](C)(C(=O)O)[C@@H]5CC[C@]43C)[C@H]12	13µM*	0%	-3	?	-2
CCOc1ccc(C2=CSC3=NCCN23)cc1[N+](=O)[O-]	-14%	0%	27	4%[0.00184 µM]	1
CCc1nn2c(N3CCOCC3)cc(C)nc2c1-c1ccccc1	-10%	2%	-2	1%	-4
CN1CCN(c2ccc(NC(=O)c3ccc4c(c3)OCO4)cc2)CC1	-5%[5.75 µM]	-5%	72*	108%	42*
CCOC(=O)c1nnc(-c2cccs2)nc1NC(C)C	79%	-1%	17	43%	2
COc1ccc(S(=O)(=O)N2CCOCC2)cc1NC(=O)CSc1nnnn1C1CC1	-29%	/	/	3%	/
O=C(O)c1ccccc1C(=O)c1ccc(Br)s1	30%[1.15 µM]	1%	-1	-16%	6
CCOc1ccc(NC(=O)CN(C)C(=O)c2cn3ccccc3n2)cc1OCC	-2%	/	/	-3%	/
CCOC(=O)Cn1nc(C(F)F)c(Br)c1C	?	3%	-4	13%	-3
O=C(NCc1ccon1)C1CCC(=O)N(CCc2cccc(F)c2)C1 (stereo not drawn)	?	1%	-9	1%	-1
O=C1NC(=Nc2cccc(Cl)c2)SC1Cc1cccc(Cl)c1Cl (stereo not drawn)	10µM*	7%	-6	-10%	-7
Cc1ccc(C[n+]2ccccc2)cc1	?	/	/	9.3µM*	/
Cc1cccc(C)c1NC(=O)c1cc2c(=O)c3ccccc3oc2nc1C(F)(F)F	?	8%	41	22%	-1
COc1ccc(CN2CC(=O)N(c3cc(Cl)ccc3C)C2=S)cc1OC	0%	-5%	-12	7.4µM*	-3
Cc1cc(Cl)nc(-n2nc(C)cc2C)n1	-6%	-10%	12	-1%	1
COc1ccccc1CN1CC(C(=O)NCc2cc(F)cc(C(F)(F)F)c2)CCC1=O (stereo not drawn)	159%	1%	-8	-19%	1
O=c1c(Cc2ccccc2)c(O)ccn1CCc1cnc[nH]1	?	3%	-2	?	13
COc1cc(C(=O)NNC(=O)Nc2ccc([N+](=O)[O-])cc2)cc(OC)c1OC	-6%	6%	-2	5%	5
Cc1ccc2c(C)c(C(=O)N3CCCC(C(N)=O)C3)oc2c1C (stereo not drawn)	?	1%	72*	49%	27*
SMILES	Pf growth 96h	LmPK inhibitor	Shiga toxin inh	Pf growth 48h	CHX counter
COc1ccc(-c2ccc(CO)o2)cc1N	79%	11%	55*	112%	31*
CC(C)CCN(C(=O)c1csnn1)C(C(=O)NC1CCCCC1)c1ccc(F)cc1 (stereo not drawn)	3%	1%	2	?	-1
CCn1c(C)nc2cc(C(=O)NNC(=S)Nc3ccc(C)cc3)ccc21	-21%	-2%	25	-11%	12
COc1ccc(S(=O)(=O)c2c(O)cc(C)c(NS(=O)(=O)c3ccccc3)c2C)cc1	?	5%	-3	0%	1
CCOC(=O)c1c(N2C(=O)CC(Sc3ccccc3C(=O)O)C2=O)sc2c1CCCC2 (stereo not drawn)	-5%	7%	16	-2%	-4
Cc1ccccc1NC(=O)COC(=O)c1c[nH]c(=O)[nH]c1=O	0%	1%	21	1%	-2
CCCSc1nn2c(=O)c3ccccc3nc2s1	-2%	14µM*	66*	/	39*
Cc1cc(NC(=O)Cc2ccsc2)ccc1Br	44%	2%	69*	51%	33*
N#C/C(=N\Nc1ccc(Cl)cc1)C(N)=S	?	2%	46*	24%	23*
CCCOCc1ccc(O)c2ncccc12	4.7µM*	2%	17	12µM*	1
Cc1cccc(C(=O)NCCc2ccccc2)c1	?	1%	88*	/	61*
O=C(N/N=C/c1ccc(N2CCOCC2)cc1)c1ccccc1OCCOc1ccccc1	?	1%	12	?	10
COc1cc(CCC(=O)N2CCN(S(=O)(=O)c3ccc(C)cc3)CC2)cc(OC)c1OC	?	/	/	5.2µM*	/
COc1ccc(S(=O)(=O)N2CCC3(CC2)OCCN3S(=O)(=O)c2c(C)cc(C)cc2C)cc1	0.83µM*	/	/	1µM*	/
O=C(CSc1nc2nn(-c3ccccc3)c(=O)c-2c2n1CCCCC2)c1ccc(O)c(O)c1	?	/	/	9.3µM*	/
O=C(NCCc1ccccc1)c1ccc(Cl)c([N+](=O)[O-])c1	30%	3%	136*	83%	64*
Cc1cc(C)c2nc(Nc3nc(-c4ccccc4)cc(=O)[nH]3)nc(C)c2c1	3.7µM*	-2%	-2	1.7µM*	10
O=C(CNC(=O)c1ccccc1F)N/N=C/c1ccc2c(c1)OCO2	-18%	0%	55*	107%	45*
Cc1cnccc1CNC(=O)CC1C(=O)NCCN1CC(C)(C)C (stereo not drawn)	219%	4%	-1	?	-2
c1ccc(-c2cn3nc(-c4ccccc4)cnc3n2)cc1	188%	-15%	+	278%	49*
COc1ccc(NC(=O)NC(=O)c2ccccc2)cc1	133%	-6%	/	283%	25*
O=C(Nc1ccc(F)cc1F)c1cc(-c2ccco2)on1	2%	-6%	93*	253%	31*
O=C(NCCS(=O)(=O)NCc1ccccn1)c1ccccc1	1%	/	/	8%	/
Cc1ccccc1-c1noc(-c2ccccc2C(=O)O)n1	34%	1%	39	24%	15*
O=C(NCc1cccs1)C(=O)c1cn(CC(=O)N2CCCC2)c2ccccc12	-15%	0%	62	?	7
COc1ccc(N2C(=O)C3ON(C4SC(=S)N(C)C4(C)C)C(c4ccc(Cl)cc4)C3C2=O)cc1 (stereo not drawn)	?	4%	-5	-16%	-6
